Assay results taken from PubChem BioAssay.
Calls of active or inactive are those of the source. Unless noted, no rule for the calls is given here.

Key:
[1] = resazurin metabolic signal in HepG2 cells – cell-based, resazurin fluorescence, 24 h, PK04 Diversity Set, profiling panel (AID 1172); details: HepG2 viability, higher = more signal; also: test concentration not given here
[2] = budding yeast growth changes without added modifier – OD600, strain BY4716, 24 h, basal condition, primary screen (AID 1173); details: S. cerevisiae BY4716 growth, OD600, 24 h; higher = more signal, called active from +8 up or from −8 down
[3] = viability profiling in MM1S myeloma cells – cell-based, resazurin fluorescence, basal, 24 h, PK04 Diversity Set, profiling panel (AID 1174); details: higher = more signal, called active from +8 up or from −8 down;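 also: MM1S multiple myeloma cell line; test concentration not given here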
[4] = biological target: Dihydroorotate dehydrogenase (quinone), mitochondrial (Plasmodium falciparum (isolate 3D7)) (UniProt Q08210); test: inhibition of P. falciparum DHODH – biochemical, C-terminal His tag, absorbance 600 nm, primary screen (AID 1175); details: PfDHODH enzyme, DCIP absorbance 600 nm; higher = more signal, called active from +8 up or from −8 down;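 also: recombinant parasite enzyme with a five histidine tag at its C terminus; test concentration not given here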
Dihydroorotate dehydrogenase (quinone), mitochondrial (Plasmodium falciparum (isolate 3D7)), sequence (Q08210 whole entry, looked up): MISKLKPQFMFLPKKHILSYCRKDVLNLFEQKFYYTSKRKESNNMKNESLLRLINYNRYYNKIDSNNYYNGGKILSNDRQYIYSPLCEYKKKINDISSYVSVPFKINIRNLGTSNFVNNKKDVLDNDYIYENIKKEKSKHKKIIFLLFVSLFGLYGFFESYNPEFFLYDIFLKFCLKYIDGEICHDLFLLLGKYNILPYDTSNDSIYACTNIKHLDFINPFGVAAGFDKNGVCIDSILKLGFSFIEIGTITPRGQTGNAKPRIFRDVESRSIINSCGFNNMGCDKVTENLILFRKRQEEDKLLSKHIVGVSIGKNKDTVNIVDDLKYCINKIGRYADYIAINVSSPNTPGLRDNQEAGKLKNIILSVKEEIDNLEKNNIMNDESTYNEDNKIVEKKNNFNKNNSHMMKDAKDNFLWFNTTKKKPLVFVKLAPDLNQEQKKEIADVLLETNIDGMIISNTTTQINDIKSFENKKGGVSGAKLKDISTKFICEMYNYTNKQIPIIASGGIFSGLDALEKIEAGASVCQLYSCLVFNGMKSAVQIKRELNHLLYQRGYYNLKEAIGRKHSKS

[5] = inhibition of PAO1 biofilm formation – strain PAO1, LB-PBS medium, absorbance 600 nm, primary screen (AID 1176); also: test concentration not given here; details: P. aeruginosa PAO1 growth/biofilm, A600, 12 h; higher = more signal
[6] = growth modulation of vineyard yeast isolate – strain RM11-1a, OD600, basal, 24 h, primary screen (AID 1177);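 also: cultures grown under basal conditions with no added stressor; test concentration not given here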; details: S. cerevisiae RM11-1a growth, OD600, 24 h; higher = more signal, called active from +8 up or from −8 down
[7] = growth of efflux-deficient E. coli DRC39 – strain DRC39, OD650, 24 h, E. coli filamentation inducers, primary screen (AID 1178);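 also: growth measured as culture turbidity by optical density at 650 nm; test concentration not given here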; details: E. coli DRC39 acrAB, higher = more signal, called active from +8 up or from −8 down
[8] = growth of efflux-deficient E. coli DRC39 – strain DRC39, OD650, 48 h, E. coli filamentation inducers, primary screen (AID 1179);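 also: screen aims at cell division blockers that make cells filament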; details: E. coli DRC39 delta-acrAB growth, higher = more signal, called active from +8 up or from −8 down
[9] = viability profiling in RPMI8226 myeloma cells – cell-based, resazurin fluorescence, basal, 24 h, PK04 Diversity Set, profiling panel (AID 1180); details: higher = more signal;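 also: RPMI8826 multiple myeloma cell line at 5000 cells per well; test concentration not given here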
[10] = biological target: E3 ubiquitin-protein ligase XIAP (Homo sapiens) (UniProt P98170); test: small molecules binding XIAP protein – biophysical, small-molecule microarray, fluorescence 635 nm, primary screen (AID 1181); details: higher = more signal;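 also: score merges 667 nm emission and signal to noise over triplicate slides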
E3 ubiquitin-protein ligase XIAP (Homo sapiens), sequence (P98170 whole entry, looked up): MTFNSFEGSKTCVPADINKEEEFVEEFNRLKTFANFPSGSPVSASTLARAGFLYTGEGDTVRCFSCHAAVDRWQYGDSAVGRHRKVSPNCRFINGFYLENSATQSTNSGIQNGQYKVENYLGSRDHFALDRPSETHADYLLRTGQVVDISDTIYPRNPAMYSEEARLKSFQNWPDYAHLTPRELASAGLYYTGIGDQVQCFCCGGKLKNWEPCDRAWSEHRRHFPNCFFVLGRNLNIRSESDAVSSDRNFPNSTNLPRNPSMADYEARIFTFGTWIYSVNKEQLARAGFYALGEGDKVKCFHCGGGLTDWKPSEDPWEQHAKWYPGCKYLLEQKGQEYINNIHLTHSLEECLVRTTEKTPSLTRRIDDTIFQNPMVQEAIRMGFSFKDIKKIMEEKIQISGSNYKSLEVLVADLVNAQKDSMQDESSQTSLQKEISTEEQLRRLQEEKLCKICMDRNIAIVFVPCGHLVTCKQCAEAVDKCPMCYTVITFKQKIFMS

Structure (SMILES)	z-score [1]	z-score [2]	z-score [3]	composite z-score [4]	z-score [5]	z-score [6]	z-score [7]	z-score [8]	z-score [9]	composite z-score [10]
COCCCNC(=O)[C@@H]1c2ccccc2C(=O)N(Cc2cc(F)cc(C(F)(F)F)c2)[C@H]1c1ccc(CO)cc1	-0.434	-0.336 (inactive)	-0.522 (inactive)	-1.13 (inactive)	0.36 (inactive)	-0.955 (inactive)	-0.109 (inactive)	-0.0475 (inactive)	-0.197	-0.309
COC(=O)[C@@]1(Cc2ccccc2N=[N+]=[N-])N=C(c2ccc(OCCCO)cc2)O[C@H]1c1ccccc1	-4.36	-0.642 (inactive)	-7.63 (inactive)	1.66 (inactive)	0.77 (inactive)	1.76 (inactive)	0.044 (inactive)	-1.12 (inactive)	-7.12	0.0472
O=C(O)[C@]1(CCS(=O)(=O)c2ccccc2)N=C(c2ccc(OCCCO)cc2)O[C@@H]1c1ccccc1	0.93	-0.334 (inactive)	0.716 (inactive)	-0.295 (inactive)	-1.3 (inactive)	-0.707 (inactive)	1.92 (inactive)	0.815 (inactive)	0.314	-0.0988
COCCOC(=O)N1C(=O)[C@@]2(c3cc(C#CCCO)ccc31)[C@H](C(=O)N1CCc3cc(OC)c(OC)cc3C1)[C@H]1C(=O)O[C@H](c3ccccc3)[C@H](c3ccccc3)N1[C@@H]2c1ccc(OCCO)cc1	1.36	0.543 (inactive)	0.665 (inactive)	-1.45 (inactive)	2.19 (inactive)	0.0817 (inactive)	0.443 (inactive)	1.75 (inactive)	0.152	-0.0412
COC(=O)[C@@]1(Cc2ccc(F)cc2)[C@H]2c3cc(C(=O)N(C)C)n(Cc4ccc(C)c(F)c4F)c3C[C@H]2CN1C(=O)c1ccccc1	0.245	0.534 (inactive)	-0.231 (inactive)	0.059 (inactive)	-0.0298 (inactive)	0.671 (inactive)	0.171 (inactive)	0.265 (inactive)	-0.455	-0.102
C[C@@]1([C@@H](NC(=O)c2cccs2)c2ccc(-c3ccccc3)cc2)C[C@H]1C1CCCCC1	0.133	0.774 (inactive)	-0.0911 (inactive)	-3.3 (inactive)	2.3 (inactive)	0.548 (inactive)	0.0767 (inactive)	-0.483 (inactive)	0.689	0.246
CCOC(=O)C[C@H]1[C@H](OC(=O)c2cc3ccccc3oc2=O)[C@@H](NC(=O)c2ccc3ccccc3n2)c2cc(OCCCO)ccc2N1C(=O)c1ccc2ccccc2n1	0.165	-0.535 (inactive)	0.35 (inactive)	0.315 (inactive)	-0.766 (inactive)	-0.361 (inactive)	1.72 (inactive)	0.627 (inactive)	-0.594	0.035
CC(C)CCC[C@@H](C)[C@H]1CC[C@@]2(C)C3=C(CC[C@]12C)[C@@]1(C)CC[C@H](OC(=O)C(C)(C)C)C(C)(C)C1CC3 (stereo not given in full)	0.411	-0.743 (inactive)	0.0609 (inactive)	-2.48 (inactive)	1.65 (inactive)	-4.69 (inactive)	1.41 (inactive)	-0.805 (inactive)	0.662	0.0356
Cc1ccc(S[C@]2(C(=O)O)CC(=O)N(C3CCCCC3)[C@@H]2c2ccc(CO)cc2)cc1	-0.628	-1.74 (inactive)	0.0977 (inactive)	0.234 (inactive)	0.512 (inactive)	-0.332 (inactive)	0.643 (inactive)	1.48 (inactive)	0.273	-0.0031
CN1C(=O)C2C=CC(C(O)c3ccc(F)cc3)N(N3CCCCC3)C2C1=O (stereo not given)	-1.49	1.62 (inactive)	-1.78 (inactive)	-0.555 (inactive)	1.41 (inactive)	1.42 (inactive)	-1.02 (inactive)	-0.837 (inactive)	-1.79	-0.0727
COC(=O)[C@@]1(Cc2ccc(OC)cc2)[C@H]2c3cc(C(=O)N(C)C)n(Cc4cc(F)c(F)c(F)c4)c3C[C@H]2CN1C(=O)c1ccccc1	-1.07	1.83 (inactive)	-2.61 (inactive)	-2.65 (inactive)	4.06 (inactive)	0.726 (inactive)	-0.337 (inactive)	-0.622 (inactive)	-2.32	0.0957
COCCOC(=O)N1C(=O)[C@@]2(c3ccccc31)[C@H](c1ccccc1OCCO)N1[C@H](c3ccccc3)[C@H](c3ccccc3)OC(=O)[C@H]1[C@@H]2C(=O)N1CCc2cc(OC)c(OC)cc2C1	-0.413	1.99 (inactive)	0.181 (inactive)	0.301 (inactive)	1.96 (inactive)	3.06 (inactive)	-1.29 (inactive)	-1.3 (inactive)	0.186	-0.146
C=C(COC)/C(=C/C[C@@H](OC(=O)c1ccncc1)c1cccc(OCCO)c1)c1cc(C(=O)OC)ccc1OC	-0.114	-18.2 (active)	-0.477 (inactive)	-7.37 (inactive)	0.236 (inactive)	-22.1 (active)	0.802 (inactive)	0.488 (inactive)	0.0987	0.201
CC1CC/C=C\[C@H]2OC34C=CCN(c5ccc(Cl)cc5)C(=O)[C@H]3N(C(CO)C(C)C)C(=O)[C@]4(C)C2C(=O)O1 (stereo not given in full)	-0.328	-0.432 (inactive)	0.0849 (inactive)	-2.37 (inactive)	0.109 (inactive)	-0.245 (inactive)	-0.163 (inactive)	0.129 (inactive)	0.399	0.0808
CCOC(=O)C[C@H]1[C@H](OC(=O)c2ccccc2-c2ccccc2)[C@@H](NC(=O)c2ccccc2)c2cc(OCCCO)ccc2N1C(=O)Cc1ccc(OC)cc1	0.834	0.606 (inactive)	-0.397 (inactive)	-0.369 (inactive)	0.142 (inactive)	0.143 (inactive)	0.228 (inactive)	0.15 (inactive)	-0.37	0.0871
C=CC[C@@]1(C(=O)NCCN2CCOCC2)N=C(c2ccc(OCCCO)cc2)O[C@@H]1c1ccccc1	0.255	-0.0792 (inactive)	0.275 (inactive)	1.61 (inactive)	1.13 (inactive)	1.45 (inactive)	0.297 (inactive)	-0.483 (inactive)	0.482	-0.237
COc1ccc([Si](C)(C)[C@@H]2[C@@H](CCO)O[C@]3(C(=O)N(Cc4cccc(N5C(=O)COc6ccccc65)c4)c4ccccc43)[C@H]2C)cc1	-2.07	0.967 (inactive)	-3.29 (inactive)	0.737 (inactive)	1.3 (inactive)	4.05 (inactive)	0.775 (inactive)	0.295 (inactive)	-3.26	0.0424
COCCCNC(=O)[C@@]1(Cc2ccccc2)COC(c2ccc(OCCCO)cc2)=N1	0.515	-0.0995 (inactive)	0.141 (inactive)	0.45 (inactive)	-0.499 (inactive)	-0.031 (inactive)	-0.13 (inactive)	0.993 (inactive)	1.22	-0.098
CCCC[C@@H](O)C1=C(COc2ccccc2)Cn2c(=O)n(-c3ccccc3)c(=O)n2[C@H]1CO	-0.196	-4 (inactive)	0.0088 (inactive)	-1.05 (inactive)	0.789 (inactive)	-3.57 (inactive)	1.36 (inactive)	0.0244 (inactive)	0.539	0.106
Cc1ccc(S[C@]2(C(=O)NCCN3CCOCC3)CC(=O)N(C3Cc4ccccc4C3)[C@@H]2c2ccc(CO)cc2)cc1	-0.211	0.884 (inactive)	-0.209 (inactive)	0.408 (inactive)	0.0435 (inactive)	0.948 (inactive)	0.435 (inactive)	0.337 (inactive)	-0.109	-0.0282
COCCOC(=O)N1C(=O)[C@@]2(c3cc(C#CCCO)ccc31)[C@H](C(=O)NC[C@H](O)c1ccccc1)[C@H]1C(=O)O[C@H](c3ccccc3)[C@H](c3ccccc3)N1[C@@H]2c1ccccc1OCCO	0.446	0.446 (inactive)	0.0837 (inactive)	0.246 (inactive)	1.12 (inactive)	1.88 (inactive)	0.136 (inactive)	0.259 (inactive)	-0.135	0.0593
C=CCC(OC(C)=O)[C@@H]1[C@@H](N(Cc2ccc(-c3ccccc3)cc2)C(=O)Cc2ccc(OC)cc2)c2cc(OCCCO)ccc2N1C(=O)c1ccc(-c2ccccc2)cc1 (stereo not given in full)	0.192	-1.13 (inactive)	0.833 (inactive)	-0.0887 (inactive)	-0.24 (inactive)	-0.754 (inactive)	1.57 (inactive)	0.807 (inactive)	0.989	0.233
